# From the supplement of paper PMC6089552
# Out of some 3,200 compounds screened, about 300 (9.4%) showed activity. The entries come from a sample that favours actives as a whole.
# Test system: A673/TR/shEF
# Experiment: cell viability (LOESS-normalised, relative to median of negative controls) (log2 ratio); higher = more viable cells (less compound effect), active = hit call of the paper (over 3 MAD below the median)
# Conditions: treatment time: 72 h
# Summary of the method: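 Doxycycline, present or absent from 24 h before compounds, was used to induce EWS-FLI1 shRNA knockdown in A673/TR/shEF Ewing sarcoma cells at 1,500 per well in 384-well plates. Cells then received library compounds at two or more concentrations, or DMSO controls, for three days. Viability was measured by CellTiter-Glo luminescence on an Envision reader, and per-plate LOESS correction, division by the negative-control median and log2 transformation followed.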
# [1] = 0.25 µM, library screen: screen1, EWS-FLI1 expression: high (no doxycycline)
# [2] = 0.25 µM, library screen: screen1, EWS-FLI1 expression: low (doxycycline-induced shRNA knockdown)
# [3] = 2.5 µM, library screen: screen1, EWS-FLI1 expression: high (no doxycycline)
# [4] = 2.5 µM, library screen: screen1, EWS-FLI1 expression: low (doxycycline-induced shRNA knockdown)
# [5] = 0.025 µM, library screen: screen1, EWS-FLI1 expression: high (no doxycycline)
# [6] = 0.025 µM, library screen: screen1, EWS-FLI1 expression: low (doxycycline-induced shRNA knockdown)
# [7] = 0.25 µM, library screen: screen2, EWS-FLI1 expression: high (no doxycycline)
# [8] = 0.25 µM, library screen: screen2, EWS-FLI1 expression: low (doxycycline-induced shRNA knockdown)
# [9] = 2.5 µM, library screen: screen2, EWS-FLI1 expression: high (no doxycycline)
# [10] = 2.5 µM, library screen: screen2, EWS-FLI1 expression: low (doxycycline-induced shRNA knockdown)
# [11] = 25 µM, library screen: screen1, EWS-FLI1 expression: high (no doxycycline)
# [12] = 25 µM, library screen: screen1, EWS-FLI1 expression: low (doxycycline-induced shRNA knockdown)
# [13] = 0.103 µM, library screen: screen3, EWS-FLI1 expression: high (no doxycycline)
# [14] = 0.103 µM, library screen: screen3, EWS-FLI1 expression: low (doxycycline-induced shRNA knockdown)
# [15] = 0.308 µM, library screen: screen3, EWS-FLI1 expression: high (no doxycycline)
# [16] = 0.308 µM, library screen: screen3, EWS-FLI1 expression: low (doxycycline-induced shRNA knockdown)
# [17] = 0.926 µM, library screen: screen3, EWS-FLI1 expression: high (no doxycycline)
# [18] = 0.926 µM, library screen: screen3, EWS-FLI1 expression: low (doxycycline-induced shRNA knockdown)
# [19] = 2.8 µM, library screen: screen3, EWS-FLI1 expression: high (no doxycycline)
# [20] = 2.8 µM, library screen: screen3, EWS-FLI1 expression: low (doxycycline-induced shRNA knockdown)
# [21] = 8.3 µM, library screen: screen3, EWS-FLI1 expression: high (no doxycycline)
# [22] = 8.3 µM, library screen: screen3, EWS-FLI1 expression: low (doxycycline-induced shRNA knockdown)
# [23] = 25 µM, library screen: screen3, EWS-FLI1 expression: high (no doxycycline)
# [24] = 25 µM, library screen: screen3, EWS-FLI1 expression: low (doxycycline-induced shRNA knockdown)
compound,measurement,setting,value
CSc1ccc(CN2CCN(Cc3ccco3)CC2)cc1,cell viability (log2),[1],0.0257 (inactive)
same,cell viability (log2),[2],0.0474 (inactive)
same,cell viability (log2),[3],0.00049 (inactive)
same,cell viability (log2),[4],0.109 (inactive)
Cn1cnc2c(NCc3ccccc3)nc(NCCO)nc21,cell viability (log2),[5],0.0452 (inactive)
same,cell viability (log2),[6],0.063 (inactive)
same,cell viability (log2),[1],0.0867 (inactive)
same,cell viability (log2),[2],0.0323 (inactive)
same,cell viability (log2),[7],0.272 (inactive)
same,cell viability (log2),[8],0.106 (inactive)
same,cell viability (log2),[3],0.0349 (inactive)
same,cell viability (log2),[4],0.0403 (inactive)
same,cell viability (log2),[9],0.208 (inactive)
same,cell viability (log2),[10],0.113 (inactive)
same,cell viability (log2),[11],0.00929 (inactive)
same,cell viability (log2),[12],0.0531 (inactive)
CC[C@H](CO)Nc1nc(NCc2ccccc2)c2ncn(C(C)C)c2n1,cell viability (log2),[5],0.0954 (inactive)
same,cell viability (log2),[6],0.0682 (inactive)
same,cell viability (log2),[13],0.0283 (inactive)
same,cell viability (log2),[14],-0.038 (inactive)
same,cell viability (log2),[1],0.0519 (inactive)
same,cell viability (log2),[2],0.0253 (inactive)
same,cell viability (log2),[7],0.213 (inactive)
same,cell viability (log2),[8],0.0581 (inactive)
same,cell viability (log2),[15],0.0653 (inactive)
same,cell viability (log2),[16],0.0646 (inactive)
same,cell viability (log2),[17],-0.0162 (inactive)
same,cell viability (log2),[18],0.042 (inactive)
same,cell viability (log2),[3],0.0221 (inactive)
same,cell viability (log2),[4],0.0445 (inactive)
same,cell viability (log2),[9],-0.591 (active)
same,cell viability (log2),[10],-0.646 (active)
same,cell viability (log2),[19],0.0824 (inactive)
same,cell viability (log2),[20],-0.0161 (inactive)
same,cell viability (log2),[21],0.118 (inactive)
same,cell viability (log2),[22],0.0527 (inactive)
same,cell viability (log2),[11],-0.0359 (inactive)
same,cell viability (log2),[12],0.0272 (inactive)
same,cell viability (log2),[23],0.0337 (inactive)
same,cell viability (log2),[24],0.0206 (inactive)
CC(C)n1cnc2c(NCc3ccccc3)nc(NCCO)nc21,cell viability (log2),[5],0.171 (inactive)
same,cell viability (log2),[6],-0.0915 (inactive)
same,cell viability (log2),[1],0.129 (inactive)
same,cell viability (log2),[2],-0.0331 (inactive)
same,cell viability (log2),[7],0.226 (inactive)
same,cell viability (log2),[8],0.0704 (inactive)
same,cell viability (log2),[3],-0.011 (inactive)
same,cell viability (log2),[4],0.0676 (inactive)
same,cell viability (log2),[9],0.247 (inactive)
same,cell viability (log2),[10],0.0622 (inactive)
same,cell viability (log2),[11],-0.0635 (inactive)
same,cell viability (log2),[12],0.0737 (inactive)
CN1C(=O)CCC1c1cccnc1 (stereo unspecified),cell viability (log2),[7],0.264 (inactive)
same,cell viability (log2),[8],0.181 (inactive)
same,cell viability (log2),[9],0.161 (inactive)
same,cell viability (log2),[10],0.0586 (inactive)
CN[C@H](Cc1ccccc1)C(=O)N1CCC[C@H]1C(=O)N[C@@H](Cc1c[nH]c2ccccc12)C(=O)C(F)(F)C(F)(F)F,cell viability (log2),[7],0.168 (inactive)
same,cell viability (log2),[8],0.0679 (inactive)
same,cell viability (log2),[9],0.0864 (inactive)
same,cell viability (log2),[10],0.0322 (inactive)
C[C@H](CCC(=O)O)[C@H]1CC[C@H]2[C@@H]3C[C@H](O)C4C[C@H](O)CC[C@]4(C)[C@H]3CC[C@]12C (stereo partly specified),cell viability (log2),[1],0.0369 (inactive)
same,cell viability (log2),[2],-0.0168 (inactive)
same,cell viability (log2),[3],0.0626 (inactive)
same,cell viability (log2),[4],-0.0216 (inactive)
CO[C@H]1C[C@@H]2CC[C@@H](C)[C@@](O)(O2)C(=O)C(=O)N2CCCC[C@H]2C(=O)O[C@H]([C@H](C)C[C@@H]2CC[C@@H](OCCO)[C@H](OC)C2)CC(=O)[C@H](C)/C=C(\C)[C@@H](O)[C@@H](OC)C(=O)[C@H](C)C[C@H](C)/C=C/C=C/C=C/1C,cell viability (log2),[13],-0.823 (active)
same,cell viability (log2),[14],-0.667 (active)
same,cell viability (log2),[15],-0.931 (active)
same,cell viability (log2),[16],-0.779 (active)
same,cell viability (log2),[17],-0.921 (active)
same,cell viability (log2),[18],-0.761 (active)
same,cell viability (log2),[19],-0.899 (active)
same,cell viability (log2),[20],-0.779 (active)
same,cell viability (log2),[21],-1.09 (active)
same,cell viability (log2),[22],-0.731 (active)
same,cell viability (log2),[23],-0.943 (active)
same,cell viability (log2),[24],-0.733 (active)
CO[C@H]1C[C@@H]2CC[C@@H](C)[C@@](O)(O2)C(=O)C(=O)N2CCCC[C@H]2C(=O)O[C@H]([C@H](C)C[C@@H]2CC[C@@H](O)[C@H](OC)C2)CC(=O)[C@H](C)/C=C(\C)[C@@H](O)[C@@H](OC)C(=O)[C@H](C)C[C@H](C)/C=C/C=C/C=C/1C,cell viability (log2),[13],-0.737 (active)
same,cell viability (log2),[14],-0.644 (active)
same,cell viability (log2),[15],-0.758 (active)
same,cell viability (log2),[16],-0.612 (active)
same,cell viability (log2),[17],-0.692 (active)
same,cell viability (log2),[18],-0.65 (active)
same,cell viability (log2),[19],-0.692 (active)
same,cell viability (log2),[20],-0.756 (active)
same,cell viability (log2),[21],-0.726 (active)
same,cell viability (log2),[22],-0.651 (active)
same,cell viability (log2),[23],-0.719 (active)
same,cell viability (log2),[24],-0.63 (active)
CO[C@H]1CC2CC[C@@H](C)[C@@](O)(O2)C(=O)C(=O)N2CCCC[C@H]2C(=O)O[C@H]([C@H](C)C[C@@H]2CC[C@@H](OP(C)(C)=O)[C@H](OC)C2)CC(=O)[C@H](C)/C=C(\C)[C@@H](O)[C@@H](OC)C(=O)[C@H](C)C[C@H](C)/C=C/C=C/C=C/1C,cell viability (log2),[13],-0.93 (active)
same,cell viability (log2),[14],-0.714 (active)
same,cell viability (log2),[15],-0.852 (active)
same,cell viability (log2),[16],-0.724 (active)
same,cell viability (log2),[17],-0.888 (active)
same,cell viability (log2),[18],-0.755 (active)
same,cell viability (log2),[19],-0.837 (active)
same,cell viability (log2),[20],-0.688 (active)
same,cell viability (log2),[21],-0.983 (active)
same,cell viability (log2),[22],-0.734 (active)
same,cell viability (log2),[23],-1.05 (active)
same,cell viability (log2),[24],-0.738 (active)
CO[C@H]1C[C@@H]2CC[C@@H](C)[C@@](O)(O2)C(=O)C(=O)N2CCCC[C@H]2C(=O)O[C@H]([C@H](C)C[C@@H]2CC[C@@H](OC(=O)C(C)(CO)CO)[C@H](OC)C2)CC(=O)[C@H](C)/C=C(\C)[C@@H](O)[C@@H](OC)C(=O)[C@H](C)C[C@H](C)/C=C/C=C/C=C/1C,cell viability (log2),[13],-0.862 (active)
same,cell viability (log2),[14],-0.712 (active)
same,cell viability (log2),[15],-0.972 (active)
same,cell viability (log2),[16],-0.713 (active)
same,cell viability (log2),[17],-0.859 (active)
same,cell viability (log2),[18],-0.683 (active)
same,cell viability (log2),[19],-0.839 (active)
same,cell viability (log2),[20],-0.886 (active)
same,cell viability (log2),[21],-0.828 (active)
same,cell viability (log2),[22],-0.678 (active)
same,cell viability (log2),[23],-0.905 (active)
same,cell viability (log2),[24],-0.717 (active)
O=C(O)CSc1nnc(COc2ccccc2)n1-c1ccc(Cl)cc1,cell viability (log2),[1],0.0719 (inactive)
same,cell viability (log2),[2],-0.0199 (inactive)
same,cell viability (log2),[3],0.0305 (inactive)
same,cell viability (log2),[4],0.0659 (inactive)
CC1(C)C=CC(=O)[C@@]2(C)C1CC(=O)[C@]1(C)C2CC[C@@]2(C)[C@H](c3ccoc3)OC(=O)C3OC321 (stereo partly specified),cell viability (log2),[1],0.0164 (inactive)
same,cell viability (log2),[2],0.0615 (inactive)
same,cell viability (log2),[3],0.135 (inactive)
same,cell viability (log2),[4],0.0703 (inactive)
C=C(O)CCC/C=C\C[C@@H]1[C@@H](/C=C/[C@H](O)C2Cc3ccccc3C2)[C@@H](F)C[C@@H]1O,cell viability (log2),[7],0.175 (inactive)
same,cell viability (log2),[8],0.154 (inactive)
same,cell viability (log2),[9],0.111 (inactive)
same,cell viability (log2),[10],0.184 (inactive)
Cc1ccc2c(c1)C(N1CCN(C)CC1)=Nc1cccnc1N2,cell viability (log2),[7],0.144 (inactive)
same,cell viability (log2),[8],0.13 (inactive)
same,cell viability (log2),[9],0.0813 (inactive)
same,cell viability (log2),[10],0.0355 (inactive)
CC1(C)C=Cc2cc3ccc(=O)oc3cc2O1,cell viability (log2),[1],0.0334 (inactive)
same,cell viability (log2),[2],0.0455 (inactive)
same,cell viability (log2),[3],0.0429 (inactive)
same,cell viability (log2),[4],0.132 (inactive)
Cc1ccc(C(=O)NCc2ccc3c(c2)OCO3)cc1,cell viability (log2),[1],0.0742 (inactive)
same,cell viability (log2),[2],-0.0061 (inactive)
same,cell viability (log2),[3],0.0676 (inactive)
same,cell viability (log2),[4],0.0498 (inactive)
